Epigenetic derep – Quantitative High-Throughput Screen for Regulators of Epigenetic Control. AID 1865, 2009. Potency, µM (top dose mostly 53.9 µM), inactives show at the top dose GFP activation, actives largely listed as activators. murine LDR cells, GFP reporter derepression, 30 h. 280,000 compounds, 0.2% hits; note: potency is the fitted concentration of half-maximal effect; % of control where 0% means no effect; nearly all actives have a fitted effect of over 60% in size
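Murine LDR cells carrying a silenced, genomically integrated CMV-driven GFP reporter were exposed to compound for 30 hours at 37 C. After PBS washes, GFP-positive cells (20–120 um objects) were counted by laser-scanning microplate cytometry.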
VP16 counter – VP16 counterscreen qHTS for inhibitors of ROR gamma transcriptional activity; 310,000 compounds, 3.5% hits; Potency, µM (series often up to 53.6 µM), for the others: top-dose activity, negative = inhibition, most hits filed as inhibitors; Drosophila S2 Gal4-VP16 UAS-luciferase, luminescence, 20 h;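 note: Gal4-VP16 expression switched on by copper sulfate through the metallothionein promoter; potency is the fitted concentration of half-maximal effect; % is set by controls: 0 for no effect and ±100 for the full control effect; nearly all actives have a fitted effect of over 50% in size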
Sfp inh – qHTS Assay for Inhibitors of Bacillus subtilis Sfp phosphopantetheinyl transferase (PPTase); Biochemical Sfp PPTase activity, qHTS; AID 1490, 2009; 4'-phosphopantetheinyl transferase ffp (Bacillus subtilis), Q9F4F7; Potency, µM, for inactives: largest response in the series, negative = inhibition, actives largely listed as inhibitors; 310,000 compounds, 3.5% hits;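 note: the enzyme is Sfp with the accession as filed and its product quenches rhodamine fluorescence; potency is the fitted concentration of half-maximal effect; 0% = enzyme reaction without inhibitor and -100% = no enzyme wells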
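Sfp 15 nM + cpd, 15 min RT; start w/ rhodamine-CoA 5 uM, BHQ-2-YbbR 12.5 uM (final); 50 mM Hepes pH 7.6, 10 mM MgCl2, 0.01% NP-40, 0.01% BSA; read 525/598 nm at 0 and 30 min.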
RORgamma inh – qHTS for inhibitors of ROR gamma transcriptional activity; 310,000 compounds, 5.4% hits; Drosophila S2 Gal4-RORgamma UAS-luciferase reporter, 20 h; AID 2551, 2010; Potency, µM (top dose mostly 53.6 µM), inactives show at the highest dose activity change, negative = inhibition, actives largely listed as inhibitors; note: potency is the fitted concentration of half-maximal effect; % is set by controls: 0 for no effect and ±100 for the full control effect; nearly all actives have a fitted effect of over 60% in size
Target sequence (P51450 whole entry, looked up, the tested form may be a part): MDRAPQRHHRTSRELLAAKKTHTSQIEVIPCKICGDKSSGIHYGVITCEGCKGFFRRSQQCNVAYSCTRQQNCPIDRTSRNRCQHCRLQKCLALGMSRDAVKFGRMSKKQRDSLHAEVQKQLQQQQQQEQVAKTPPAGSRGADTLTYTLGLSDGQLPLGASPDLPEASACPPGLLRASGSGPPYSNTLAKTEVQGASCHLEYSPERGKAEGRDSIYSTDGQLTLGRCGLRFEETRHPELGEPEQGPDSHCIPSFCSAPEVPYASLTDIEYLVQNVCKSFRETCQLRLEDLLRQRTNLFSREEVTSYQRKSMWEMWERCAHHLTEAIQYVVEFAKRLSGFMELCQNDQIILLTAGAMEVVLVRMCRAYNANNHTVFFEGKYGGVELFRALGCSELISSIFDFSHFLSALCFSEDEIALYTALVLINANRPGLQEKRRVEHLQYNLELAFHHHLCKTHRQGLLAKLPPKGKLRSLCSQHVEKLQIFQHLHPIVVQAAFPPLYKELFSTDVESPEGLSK
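Stably transfected Drosophila Schneider cells are the test system, with ROR gamma fused to Gal4 and luciferase under UAS control; luminescence is read after 20 hr of 700 uM copper sulfate induction at ambient temperature.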
PINK1 expr mod – A Quantitative High throughput Screen to Identify Chemical Modulators of PINK1 Expression; PINK1 immunofluorescence, high-content cytometry, 24 h; Potency, µM (top dose mostly 76.6 µM), without a hit: at the highest dose activation (PINK1 increase), usual class: activators; 410,000 compounds, 0.2% hits; AID 624263, 2012; active = well fitted activation curve with a large enough effect; inconclusive = small, poorly fitted or top-dose-only effect; cell line not stated here; note: potency is the fitted concentration of half-maximal effect; % of control where 0% means no effect; nearly all actives have a fitted effect of over 65% in size
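A stable cell line was treated with compounds at 5 concentrations for 24 hours, with CCCP as control. PINK1 levels and mitochondrial localization were measured by immunofluorescence with mitochondrial, cell and nuclear markers after fixation, read by laser-scanning cytometry.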
ClpP mod – qHTS Assay for Activators of ClpP; ATP-dependent Clp protease proteolytic subunit (Bacillus subtilis (strain 168)), P80244; purified B. subtilis ClpP, FRET peptide cleavage, 20 min; Potency, µM (titrated, usually from 57.5 µM), inactives show at the top dose activity change, negative = active; 340,000 compounds, 1.9% hits; active = well fitted falling curve with a large enough effect; inconclusive = small, poorly fitted or top-dose-only effect; inactive = no such curve, though single readings can be large or run the other way; note: potency is the fitted concentration of half-maximal effect; the source files actives as falling curves though it sought activators and does not explain the sign; nearly all actives have a fitted effect of over 65% in size
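ClpP 10 microg/mL final, pH 8 Tris/KCl buffer with BSA, glycerol, Tween-20; compound pinned in; FRET-FV substrate; RT 20 min; Ex320/Em430; ΔFRET vs ADEP 5.8 microM, DMSO, no enzyme.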
Sfp PPTase conf – Confirmation qHTS Assay for Inhibitors of Bacillus subtilis Sfp phosphopantetheinyl transferase (PPTase). shares compounds with Sfp inh. Sfp PPTase enzymatic assay, qHTS titration. Potency, µM (series often up to 114 µM), for the others: top-dose activity change, negative = inhibition, most hits filed as inhibitors. 380 compounds, 79% hits;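 note: potency is the fitted concentration of half-maximal effect; plate controls were uninhibited Sfp reaction for no effect and no enzyme control for full effect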
Target sequence (Q9F4F7 whole entry, looked up): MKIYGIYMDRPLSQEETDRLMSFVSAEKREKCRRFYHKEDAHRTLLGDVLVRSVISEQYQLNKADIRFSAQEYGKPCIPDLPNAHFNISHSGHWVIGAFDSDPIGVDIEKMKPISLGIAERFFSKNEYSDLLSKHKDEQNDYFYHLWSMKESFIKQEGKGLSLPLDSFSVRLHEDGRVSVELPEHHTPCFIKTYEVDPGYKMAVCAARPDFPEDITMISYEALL
Sfp gel assay – Gel-Based Assay for Inhibitors of Bacillus subtilis Sfp phosphopantetheinyl transferase (PPTase); shares compounds with Sfp inh; 210 compounds, 20% hits; Potency, µM, usual class: inhibitors; purified Sfp, gel-based phosphopantetheinylation read-out;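 active = potency below 100 µM; inconclusive = dose-dependent response but potency above 100 µM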;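 note: band intensities scaled against SCH202676 control wells before curve fitting; potency is an IC50 for inhibitors of Sfp transfer activity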
* marks the source's active call; other numbers are inactive results; i = inactive; ? = inconclusive; / = no result shown; ! = not confirmed by another sample; [ ] = another dose, or the depositor's remark. This is a sample that favours compounds with a hit; in the whole collection about 8.1% have one here. Unless noted, calls come from the whole dose curve; as a rule, active = well fitted curve in the direction sought with a large enough effect; inconclusive = small, poorly fitted or top-dose-only effect, or another doubt; inactive = no such curve, though single readings can be large; an effect the other way counts as inactive or inconclusive.

SMILES	Epigenetic derep	VP16 counter	Sfp inh	RORgamma inh	PINK1 expr mod	ClpP mod	Sfp PPTase conf	Sfp gel assay
Cc1ccc2c(c1)CCCN2C(=O)Nc1ccc2c(c1)OCO2	-2%	?	3.2µM*	-22%	-1%	0%	?	i
O=C(OCc1ccccc1)c1cccnc1	/	3%	32µM*	1%[10 µM]	/	/	37µM*	?
Cc1ccc(-n2nc(C)c3c(C)c(CCC(=O)NCc4ccc(Cl)cc4)c(C)nc32)cc1	-2%	/	/	/	0%	4%	/	/
COc1ccccc1/C=c1\sc2nc(-c3ccco3)nn2c1=O	1%	-2%	2µM*	29%	-3%	-5%	42µM*	?
CCOC(=O)c1c(Oc2ccc(OC)cc2)nnc(-c2ccccc2)c1-c1ccccc1	-1%	/	/	/	0%	-6%	/	/
CN(C)c1ccc(C(=O)NCc2ccc3c(c2)CCN3C(=O)c2ccccc2)cc1	1%	/	/	/	0%	-6%	/	/
COc1ccccc1NS(=O)(=O)c1ccc2nc(CCl)[nH]c2c1	/	?	-20%	11%	0%	/	/	/
CCc1c(C)sc(NC(=O)c2ccoc2C)c1C(N)=O	/	-22%	11µM*	11%	2%	0%	8.3µM*	/
CCn1cc(C(=O)N(C)Cc2ccccc2)c(=O)c2cc(S(=O)(=O)N3CCc4ccccc4C3)ccc21	-1%	/	/	/	0%	-10%	/	/
Cc1ccc(NC(=O)c2ccc3c(=O)n4nc(Nc5ccccc5C)sc4nc3c2)cc1C	-3%	/	/	/	-1%	-5%	/	/
NC(CO)C(=O)NNCc1ccc(O)c(O)c1O (stereo not drawn)	-3%	-5%	6.3µM*!	-13%	/	6%	11µM*	/
CNC(=O)c1c(N)sc2c1CCCCC2	1%	0%	20µM*	2%	/	/	21µM*	/
COc1ccc(-c2csc(Nc3ccc(C)cn3)n2)cc1	-1%	-11%	6.3µM*	2%	5%	/	59µM*	i
NCCc1c(-c2ccccc2)n(-c2ccccc2)c2ccccc12	?	?	16µM*	?	-3%	/	42µM*	i
CO/N=C(\C(=O)N[C@@H]1C(=O)N2C(C(=O)[O-])=C(C[n+]3cccc4c3CCC4)CS[C@H]12)c1csc(N)n1	/	2%	56µM*	5%	/	/	42µM*	56µM*
Cc1cc(F)ccc1NCc1ccccc1[N+](=O)[O-]	-4%	-3%	2.8µM*	-8%	16%	/	47µM*	i
COc1ccc2nc(S(=O)Cc3ncc(C)c(OC)c3C)[nH]c2c1 (stereo not drawn)	-1%	-13%	20µM*!	?	3%	/	37µM*	/
CCOc1ccc(CC(=O)NNC(=S)NC2CCCCC2)cc1OCC	-1%	-18%	28%	?	-1%	-10%	/	/
CCC(C)NC(=O)c1cccc(NC(=O)c2nsc3ccccc23)c1 (stereo not drawn)	8%	/	/	/	-1%	0%	/	/
O=C(/C=C/c1ccncc1)c1ccc(NC(=O)c2ccccc2F)cc1	?	?	5.6µM*	?	-1%	/	53µM*	/
O=c1c2ccccc2sn1-c1ccc(Cl)c(S(=O)(=O)N2CCOCC2)c1	/	/	/	/	0%	0%	/	/
CC(C)C(C)NC(=O)CSc1nc2scc(-c3ccco3)c2c(=O)n1-c1ccccc1 (stereo not drawn)	1%	14µM*	4.5µM*	?	?	-21%	30µM*	?
Cc1cc2ccccc2n1CCNC(=O)c1ccc(Br)o1	0%	-15%	13µM*	-35%	2%	-11%	24µM*	/
CC(C)(C)c1ccc(C(=O)CCCN2CCC(OC(c3ccccc3)c3ccccc3)CC2)cc1	/	11µM*	50µM*	0%[10 µM]	/	/	47µM*	i
COC(=O)c1cc(NC(=O)Cn2nc(-c3ccc(C)c(C)c3)ccc2=O)cc(C(=O)OC)c1	?	/	/	/	4%	1%	/	/
SMILES	Epigenetic derep	VP16 counter	Sfp inh	RORgamma inh	PINK1 expr mod	ClpP mod	Sfp PPTase conf	Sfp gel assay
CNc1ccccc1C(C)(C)c1cc(-c2ccco2)n[nH]1	14%	-28%	56µM*	-36%	5%[38.3 µM]	1%	24µM*	i
O=C(NCCc1cn2ccsc2n1)C1CCCCC1	0%	-17%	7%	22%	1%	-3%	/	/
Cc1cc(Cl)ccc1OCC(=O)NCC1Cc2cc(-c3cnccn3)ccc2O1 (stereo not drawn)	/	/	/	/	2%	/	/	/
C(=C\c1ccnc2ccccc12)/c1ccc(N2CCNCC2)cc1	/	/	/	/	/	0%	/	/
COc1ccc(S(=O)(=O)N2CCN(Cc3nc4ccc(C)cc4o3)CC2)cc1OC	-3%	/	/	/	-1%	-8%	/	/
N.N.O=C(O)C1(C(=O)O)CCC1.[Pt]	0%	10%	-103%	-1%	/	/	/	/
C1=C/C(=C2/C=Cc3ccccc32)c2ccccc2N1	/	/	/	/	/	1%	/	/
CCOC(=O)c1c(-c2ccc(OC)cc2)csc1NC(=O)C1CCCO1 (stereo not drawn)	-4%	-5%	16µM*	39%	0%	-5%	33µM*	/
O=C(CNCc1ccccn1)Nc1cc(S(=O)(=O)N2CCCCC2)ccc1Cl	3%	-9%	12%	-8%	5%	0%	/	/
OC(C#Cc1ccccn1)c1cccs1 (stereo not drawn)	-3%	4.5µM*	18µM*	10µM*	0%	0%	47µM*	i
CCOc1ccccc1NC(=S)NC1CCCCC1	0%	-6%	-6%	15%	2%	-19%	/	/
Cn1cnnc1Sc1ccc(CN2CCOc3ccc(C4=Cc5ccccc5CC4)cc3C2)o1	/	/	/	/	0%	/	/	/
NC(=O)Cn1c(=O)n(Cc2ccco2)c(=O)c2c3c(sc21)CCCCC3	-1%	8%	10µM*	22%	0%[38.3 µM]	2%	19µM*	/
Cc1ccc(-n2c(CCC(=O)O)ccc2-c2cccs2)cc1	0%	?	14µM*	4%	-1%[38.3 µM]	?	24µM*	/

Bioassay records from PubChem BioAssay.
